Assay results reported in article PMC4336329 (PLoS ONE, 2015).
Screen size: about 310,000 compounds; about 14,000 (4.5%) showed an effect of 50% or more. Effects have a minus sign here. The list comes from a sample in which strong results are over-represented; it also holds similar structures and randomly drawn compounds.

These compounds were tested against human ether-à-go-go-related gene (hERG) potassium channel (human, UniProt Q12809) (assay: primary screen, population patch clamp on CHO cells stably expressing hERG; higher = less effect of the substance).
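Note: peak tail current of the secondary pulse compared with the same well before compound.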

Sequence of human ether-à-go-go-related gene (hERG) potassium channel (Q12809 whole entry, looked up): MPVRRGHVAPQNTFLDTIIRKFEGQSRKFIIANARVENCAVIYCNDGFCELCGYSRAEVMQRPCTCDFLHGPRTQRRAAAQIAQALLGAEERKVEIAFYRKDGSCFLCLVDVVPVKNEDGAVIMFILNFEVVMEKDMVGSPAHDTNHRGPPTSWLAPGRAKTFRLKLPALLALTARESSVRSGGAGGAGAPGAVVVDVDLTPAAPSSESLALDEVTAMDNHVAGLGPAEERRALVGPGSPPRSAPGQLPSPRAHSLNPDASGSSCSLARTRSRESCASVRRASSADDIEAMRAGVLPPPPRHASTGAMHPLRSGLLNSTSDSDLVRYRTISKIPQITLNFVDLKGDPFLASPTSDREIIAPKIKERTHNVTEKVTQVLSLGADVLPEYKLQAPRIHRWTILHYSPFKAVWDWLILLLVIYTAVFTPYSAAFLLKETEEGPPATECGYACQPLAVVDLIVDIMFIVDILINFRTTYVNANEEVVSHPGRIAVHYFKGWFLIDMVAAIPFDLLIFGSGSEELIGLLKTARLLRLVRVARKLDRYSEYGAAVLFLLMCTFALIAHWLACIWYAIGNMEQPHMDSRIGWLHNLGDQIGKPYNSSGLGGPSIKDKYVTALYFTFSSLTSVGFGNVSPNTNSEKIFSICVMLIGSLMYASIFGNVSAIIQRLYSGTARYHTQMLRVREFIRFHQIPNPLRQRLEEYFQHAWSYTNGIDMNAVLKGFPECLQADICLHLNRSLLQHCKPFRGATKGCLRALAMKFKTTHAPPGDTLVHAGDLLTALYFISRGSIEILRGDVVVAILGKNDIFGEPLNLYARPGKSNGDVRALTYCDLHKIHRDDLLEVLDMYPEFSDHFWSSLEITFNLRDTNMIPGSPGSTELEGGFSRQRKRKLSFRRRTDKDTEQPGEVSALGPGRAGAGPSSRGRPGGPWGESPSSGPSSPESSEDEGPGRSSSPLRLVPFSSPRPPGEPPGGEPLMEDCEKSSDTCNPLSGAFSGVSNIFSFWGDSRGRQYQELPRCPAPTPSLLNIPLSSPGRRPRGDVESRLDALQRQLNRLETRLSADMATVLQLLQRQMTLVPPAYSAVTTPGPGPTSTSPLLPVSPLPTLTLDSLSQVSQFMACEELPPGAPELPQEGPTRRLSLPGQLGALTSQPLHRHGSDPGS

| SMILES | hERG current change (%, negative = inhibition) at 10uM |
| --- | --- |
| CCOC(=O)c1cnc2c(ccc3ccccc32)c1NCCO | -26.4% |
| CCOc1ccc(C(C)(C)C)cc1S(=O)(=O)Nc1ccncc1 | 17% |
| CCN1CCN(c2ccc(S(=O)(=O)N3CCOCC3)cc2NC(=O)C(C)Oc2ccc(Cl)cc2)CC1 (stereo not shown) | -70.9% |
| CC(=O)Nc1ccc(C2C(=O)c3ccccc3C2=O)cc1 | 21.4% |
| COc1ccc(N2CCN(CCCNC(=O)C(=O)c3c(C)[nH]c4ccccc34)CC2)cc1 | -53.3% |
| Nc1ccccc1Nc1ccccc1 | -13.6% |
| CN(CCOc1ccc(Cl)cc1)C(=O)c1ccc(S(=O)(=O)N2CCOCC2)cc1 | -74.9% |
| COc1ccc(CCC(C)Nc2ccc(F)cc2)cc1 (stereo not shown) | -3.78% |
| Cc1cc(C)nc(/N=C(\N)Nc2ccc(S(N)(=O)=O)cc2)n1 | 14.9% |
| COc1ccc(OC)c(CCNC(=O)CCc2nnc3ccc(N4CCOCC4)nn23)c1 | 16.1% |
| CCOC(=O)C1CCCN(Cc2ccccc2Cl)C1 (stereo not shown) | -3.88% |
| CC1(C)CC(=O)C(C=Nc2ccc(Cl)cn2)=C(O)C1 | 11.6% |
| Cc1c(Cl)cccc1NC(=S)N1CC2CC(C1)c1cccc(=O)n1C2 (stereo not shown) | -4.67% |
| c1ccc(COCCC2CO2)cc1 (stereo not shown) | 5.49% |
| COc1cc(-c2nn3c(-c4cccc(C)c4)nnc3s2)cc(OC)c1OC | 13.1% |
| Cc1c(NC(=O)CN2CCN(c3ccccc3)CC2)c(=O)n(-c2ccccc2)n1C | 9.86% |
| Cc1c(O)ccc2c(CN(C)Cc3ccccc3)cc(=O)oc12 | 10.2% |
| COc1ccc(OC)c2[nH]c(=O)c(CCNC(=O)c3ccc4c(c3)OCO4)cc12 | -10.2% |
| Brc1ccccc1-c1nc(-c2ccccc2)no1 | 5.04% |
| CCC(C)(C)n1nnnc1C(c1cccnc1)N1CCN(c2cccc(C(F)(F)F)c2)CC1 (stereo not shown) | -41% |
| O=c1c2ccccc2nc(SCc2ccc([N+](=O)[O-])cc2)n1-c1ccccc1 | 10.9% |
| Cc1ccc2c(c1)c1ncnc(N3CCN(c4ccccc4)CC3)c1n2C | -12.3% |
| C#CCOC(=O)c1cc(Cl)c(=O)n(Cc2ccc(Cl)cc2Cl)c1 | -18.8% |
| CN(C)c1ccc(CN2CC=C(c3ccc(F)cc3)CC2)cc1 | -69.9% |
| CN(CCOc1ccccc1)C(=O)c1cc(S(=O)(=O)N2CCOCC2)ccc1Cl | -48.4% |

| SMILES | hERG current change (%, negative = inhibition) at 10uM |
| --- | --- |
| COc1cc2c(cc1NC(=O)CCC(=O)O)oc1ccccc12 | 18.5% |
| O=C(c1cc2cc(F)ccc2[nH]1)N1CCN(c2ccc(F)cc2)CC1 | -4.93% |
| Cc1ccc(-n2c(C)c([N+](=O)[O-])c3ccc(O)c(CN(C)C)c32)cc1 | -23.6% |
| CC(=O)Nc1ccc(NC(=O)C2CC(=O)Nc3nc4ccccc4n32)cc1 (stereo not shown) | 24.6% |
| COc1ccc(NC(=O)CSc2nc3ccccc3c(=O)n2CCCN2CCOCC2)c(OC)c1 | -34.6% |
| c1cnc2ccc(C(c3nnnn3C3CCCCC3)N3CCN(C4CCCCC4)CC3)cc2c1 (stereo not shown) | -78.8% |
| COc1ccc2c(c1OC)C(=O)OC2C1c2c(cc3c(c2OC)OCO3)CCN1C.Cl.O (stereo not shown) | -13.7% |
| O=C(NCc1ccc(OC(F)(F)F)cc1)C1CC(c2ccccc2[N+](=O)[O-])=NO1 (stereo not shown) | -68.3% |
| O=C(c1cccc([N+](=O)[O-])c1)N1CCN(S(=O)(=O)/C=C/c2ccccc2)CC1 | -64.3% |
| CCOC(=O)c1c(C)nc(-c2ccccc2)nc1NC(=O)CC | 1.29% |
| CCC(=O)Nc1ccc(N2CCN(C(=O)c3cccs3)CC2)cc1 | -7.15% |
| Cc1ccccc1-n1c(SCC(=O)N(C)C2CCS(=O)(=O)C2)nc2ccccc2c1=O (stereo not shown) | 11.6% |
| Cc1cc(C)cc(NC(=O)NCC2CCN(Cc3cc(C)ccc3C)CC2)c1 | -51% |
| Cn1cc(CNCCCn2ncc3ccccc32)c(-c2ccccc2F)n1 | -36.3% |
| Cc1nc2ccc(Br)cn2c1C(=O)N/N=C\c1ccccc1[N+](=O)[O-] | 27.6% |
| COc1ccccc1N(C)S(=O)(=O)c1ccc(C(=O)OCC(=O)NCCC2=CCCCC2)cc1 | -4.24% |
| O=[N+]([O-])c1ccc(/C=N\N2CCN(c3ccc(Cl)cc3)CC2)cc1 | 16.8% |
| CN(C)c1ccc(N/C=C/C(=O)C(C)(C)C)cc1 | 15.9% |
| CN(Cc1ccccc1)S(=O)(=O)c1ccc(Cl)c(C(=O)NCc2ccncc2)c1 | -55.8% |
| CCN(CC)C(=O)C1CCCN(Cc2ccc(N(C)C)cc2)C1 (stereo not shown) | -12.5% |
| CC(CCN1C(Nc2ccccc2)=NC[C@@H]1C)c1ccccc1 (stereo partly shown) | -52.4% |
| Cc1ccc(-c2csc(NC(=O)c3ccno3)n2)cc1 | 2.72% |
| Cc1ccc(S(=O)(=O)N2CCN(C(=O)CCOc3cc(C)ccc3C)CC2)cc1 | -32.8% |
| CC(C)(C)n1cnc2cc(NC(=O)c3ccc(Cl)cc3)ccc21 | -59.1% |
